Bioassay records from PubChem.
In the library only some 21% were active in any assay of this set; here they are far more common.
Pf growth 96h – P. falciparum growth inhibition at 96 hour, primary screen for plastid delayed-death inhibitors | hit rate 6.9% among 320,000 | Potency, µM (series often up to 28.7 µM), inactives show top-dose activity change, negative = inhibition, actives largely listed as inhibitors | AID 504834 | P. falciparum luciferase reporter growth, 96 h; further: potency means the concentration at half of the fitted maximal effect; on the % scale 0 is the no-effect control and ±100 the full control effect
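P. falciparum expressing integrated firefly luciferase, in erythrocytes at 2% hematocrit, 0.05% parasitemia, incubated with compounds 96 h at 37 C, 5% CO2. Growth inhibition read as loss of luminescence; two-generation exposure targets delayed-death apicoplast inhibitors.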
Shiga toxin inh – Shiga toxin inhibition | Vero cells, Shiga toxin protein synthesis inhibition reporter | inhibition, % at 38.7 µM | hit rate 9.2% among 290,000 | AID 2315; in the data active means inhibition mostly above about 28%, no sharp cut-off; inactive means mostly below about 43%; further: 0% is about no effect
Pf growth 48h – P. falciparum growth inhibition at 48 hours (one generation). hit rate 5.9% among 310,000. AID 504832. P. falciparum luciferase growth in erythrocytes, 48 h. Potency, µM (titrated, usually from 28.7 µM), for inactives: at the top dose activity change, negative = inhibition, actives largely listed as inhibitors; further: potency means the concentration at half of the fitted maximal effect; on the % scale 0 is the no-effect control and ±100 the full control effect
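Luciferase-expressing P. falciparum in infected erythrocytes (2% hematocrit, 0.1% parasitemia final) in RPMI 1640/0.5% Albumax were exposed to compound for 48 hours at 37 C, 5% CO2; growth read as luminescence.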
AMA1 RON2 block – inhibitors of Plasmodium falciparum AMA1-RON2 interaction | AlphaScreen AMA1-biotinylated RON2 peptide binding | AID 720542 | Potency, µM (doses to about 58.2 µM), without a hit: at the highest dose activity change, negative = inhibition, hits mostly inhibitors | hit rate 0.2% among 360,000;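 further: potency means the concentration at half of the fitted maximal effect; 0% = vehicle wells and -100% = peptide control; nearly all actives have a fitted effect of over 45% in size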
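AMA1 (3D7) with his tag at 25 nM final met compounds first, then biotinylated RON2 peptide at 25 nM; detection used donor plus acceptor beads, 10 µg/mL apiece, read by AlphaScreen after 30 min at room temperature.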
Cycloheximide cs – affects cycloheximide protein synthesis inhibition readout, counter-screen; cell reporter, cycloheximide protein synthesis inhibition counterscreen; max response, %; hit rate 12% among 300,000; in the data active means max response mostly above about 13%, no sharp cut-off; inactive means mostly below about 14%; further: read at 38.3 µM for the half of the compounds with a filed dose; 0% is about no effect
HCV inh – HCV inhibition. Huh7.5.1 HCVcc-Cre infection, luciferase reporter, 44 h. Potency, µM (highest dose often 41.8 µM), without a hit: at the top dose activity change, negative = inhibition, usual class: inhibitors. hit rate 3.4% among 340,000. AID 651820; further: potency means the concentration at half of the fitted maximal effect; on the % scale 0 is the no-effect control and ±100 the full control effect
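A cell-based infection assay in which seeded cells (1,000 per well) receive test compound after 4 h, are inoculated with HCVcc-Cre at approximately 0.5 moi, and are incubated 44 h before luminescence detection.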
Active calls of the source: *; i = inactive; ? = inconclusive; . = not tested or not shown; [ ] = dose if it differs, or a comment. Unless noted, the call rests on the fitted dose curve; in most records, active means well fitted curve in the direction sought with a large enough effect; inconclusive means small, poorly fitted or top-dose-only effect, or another doubt; inactive means no such curve, though single readings can be large; an effect the other way counts as inactive or inconclusive.

SMILES	Pf growth 96h	Shiga toxin inh	Pf growth 48h	AMA1 RON2 block	Cycloheximide cs	HCV inh
CCC(=O)Nc1cccc(NC(=S)NC(=O)c2ccccc2C)c1	i	71.8*	?	0.8%	47.8*	-20.1%
N#Cc1ccsc1NC(=O)COC(=O)C1=NNC(=O)CC1	66.4%	.	78.2%	17.1%	.	8.3%
CCCC[n+]1c(C)sc2ccc(C)cc21	4.65µM*	-12.8	-6.0%	10.6%	7.1	-3.9%
CC(=O)Nc1ccc(NC(=S)NC(=O)c2cc3ccccc3o2)cc1	30.7%	19.5	4.2%	10.3%	-2.8	8.6%
O=[N+]([O-])c1ccc(N2CCOCC2)c([N+](=O)[O-])c1	.	.	.	-3.8%	.	-9.3%
O=C(Nc1ccccc1F)c1csc([C@@H]2C[C@H](O)[C@@H](CO)O2)n1	.	.	.	0.1%	.	.
CN=c1scc(-c2ccc(OC)cc2)n1/N=C(\C)c1cccnc1	?	57.3*	-24.0%	?	32.0*	?
O=C(CSc1nnc(NC(=O)c2c(F)cccc2F)s1)NCc1ccco1	25.5%	.	21.2%	-1.3%	.	8.3%[8.37 µM]
CCOc1ccc(NC(=S)NC(=O)c2c(Cl)c(C)nn2C)c([N+](=O)[O-])c1	16.8%	3.4	4.8%	1.0%	0.9	1.9%
CC(C)CNC(=O)c1ccccc1NC(=O)Nc1ccccc1	10.4µM*	-4.8	.	-3.3%	-1.8	-26.8%
CC(=O)c1c(O)ccc2c(-c3ccccc3)cc(=O)oc12	14.8%	-6.4	12.2%	15.4%	5.1	15.2%
O=S(=O)(/N=C(/Nc1ccccn1)c1ccc(Cl)cc1)c1ccc(Cl)cc1	?	20.1	33.2%	20.6%	48.9*	8.2%
CC(C)[C@H](NC(=O)[C@@H]1Cc2ccccc2CN1)C(=O)Nc1ccc2c(c1)OCCO2	?	82.6*	-19.8%	-11.5%	28.3*	-17.6%
Cc1ccc2cc(/C=C(\C#N)C(N)=O)c(N3CCCCC3)nc2c1	-10.7%	13.1	-3.8%	1.3%	1.5	14.1µM*
CCCCN1C(=O)CCC(C(=O)O)C1c1ccc([N+](=O)[O-])cc1 (configuration not stated)	50.6%	-10.6	25.1%	-11.7%	0.5	9.3%
NC(=O)CSc1nc(-c2ccccc2)nc2ccccc12	?	2.9	7.2%	10.0%	-5.1	?
N#C/C(=N\Nc1ccc(F)cc1)C(=O)C1CC1	-14.1%	29.2	23.6%	0.0%	19.8	10.7%
COc1cc(/C=N/OCC(=O)Nc2cc(C)on2)ccc1OCc1ccccc1	-1.6%	104.1*	?	-1.0%	17.7*	1.7%
NC(=O)c1ccc(N2CCCCCC2)c([N+](=O)[O-])c1	?	2.9	26.6%	13.0%	2.7	3.6%
C/C(=N\NC(=O)C(O)c1ccccc1)c1ccc(Br)s1 (configuration not stated)	-2.9%	3.1	-11.7%	21.2%	14.7	-3.4%
OC1(C#CCN2CCCC2)CCCCC1	?	.	25.0%	-0.2%	-3.0	5.5%
CC(C)Sc1nc2c(c(=O)[nH]c(=O)n2C)n1CCc1ccccc1	?	2.7	.	2.1%	-4.2	8.0%
COc1ccc(C2Nc3ccccc3NC3=C2C(=O)CC(C)(C)C3)cc1 (configuration not stated)	16.3%	84.4*	6.2%	22.2%	48.0*	1.9%
O=C(CN1CCN(c2ccccc2O)CC1)Nc1ccnn1C1CCCC1	?	.	?	62.2%	.	?
O=C(NN1CCN(Cc2ccccc2Cl)CC1)c1ccc(Br)cc1	-22.9%	-6.7	?	-6.7%	-5.2	-15.4%
SMILES	Pf growth 96h	Shiga toxin inh	Pf growth 48h	AMA1 RON2 block	Cycloheximide cs	HCV inh
CCOc1ccc(OCc2ccc(C(=O)NN=Cc3ccc[nH]3)cc2)cc1	.	.	.	51.5%	.	0.562µM*
COc1ccc(C2CC(=O)c3c(ccc4ccccc34)N2)cc1OC (configuration not stated)	?	-13.1	?	-5.4%	-6.5	-13.8%
COC(=O)Cn1c(C)c(C#N)c2ccccc21	-7.8%	-9.2	12.1%	-1.9%	-4.6	9.1%
CCOC(=O)c1ccc(N=C2SC(C(=O)NC)CC(=O)N2Cc2ccc(F)cc2)cc1 (configuration not stated)	1.65µM*	12.3	-25.2%	-5.1%	7.4	24.3%
Cc1cccc(C)c1NC(=S)NCc1ccncc1	-3.6%	-6.1	?	32.0%	-2.0	9.2%
NCCCC(O)(P(=O)(O)O)P(=O)(O)O	-6.2%	10.4	0.8%	.	-4.5	.
CCN(CC(=O)NC(C)(C)C)C(=O)c1ccc2c(c1)S(=O)(=O)c1ccccc1C2=O	-19.7%	-17.8	?	1.2%	-0.7	16.6%
COc1ccc(Nc2nc(N)nc(C(F)(F)F)n2)c(OC)c1	?	45.9	17.4%	-4.1%	24.7*	?
Cc1sc(=NC(=O)c2ccco2)n(C)c1-c1ccc(F)cc1	91.7%	126.0*	199.7%	-1.8%	43.6*	-6.6%
CC(N=c1ccccn1C(=O)Nc1ccc(F)cc1)c1ccco1 (configuration not stated)	?	26.4	16.9%	0.5%	7.2	-16.6%
COc1ccc(C(=O)NC(C)CCn2cccn2)cc1OC1CCN(C(C)C)CC1 (configuration not stated)	-22.0%	-13.2	-1.4%	17.7%	-2.4	.
CC(=O)Nc1ccccc1NC(=O)c1ccc2c(c1)OCO2	.	.	.	2.8%	.	.
COc1ccc(/C=c2\s/c(=C(/C#N)C(=O)NCc3ccco3)n(-c3ccccc3)c2=O)cc1	29.9%	19.7	-0.4%	4.4%	3.3	-22.0%
CCOc1ccccc1NC(=O)CSc1nnc(Cc2cccn2C)n1-c1ccc(F)cc1	-26.3%	-1.0	5.86µM*	-6.6%	6.8	?
CCOC(=O)c1ccc(NC(=S)N(CCCN(CC)CC)Cc2ccco2)cc1	14.7µM*	-8.9	?	-15.7%	-4.1	?
COc1ccc(CN=CC2=C(O)CC(C)(C)CC2=O)cc1	-6.7%	40.1	.	-8.1%	23.5*	2.8%
COc1ccc(C(Nc2ccccn2)c2c(NC(=O)c3ccco3)sc(C)c2C)cc1 (configuration not stated)	?	29.1	4.65µM*	-25.4%	28.7*	?
N=C1/C(=C\c2ccc(OC(=O)c3ccccc3)cc2)C(=O)N=C2SC(N3CCOCC3)=NN12	19.5%	11.3	-24.9%	152.9%	15.2*	21.6%
